Among the data in PubChem BioAssay are growth inhibition, inhibition and outcome values, retold here.

SMILES strings stand for the structures. Where “and” joins values, the source holds several entries; their conditions need not be identical. Equal values may be shown once. For some assays here: Potency and affinity values are given separately. More than one record can exist for a structure, and the calls need not agree. Calls of active or inactive are those of the source. Unless noted, no rule for the calls is given here.

The nature of experiment [1]: antimalarial activity against Dd2 strain (AID 2302;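 active = growth inhibition above 50% at the single 2 µM test dose, taken to imply half-maximal potency below 2 µM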;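 also: 0% = DMSO untreated growth and 100% = chloroquine plus artemisinin killed control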). The following applies: P. falciparum Dd2 in RBCs, LDH growth readout, 72 h; at 2 µM; stronger effect = higher value.
Experiment [2] is described as follows: human hepatoma cell viability loss – ATP luminescence, cytotoxicity control for P. falciparum antimalarial project, primary screen (AID 2303;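 active = inhibition above 50%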;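 also: 0% = DMSO wells and 100% = digitonin-killed cells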). The following applies: HepG2 viability, 24-48 h, at 10 µM, stronger effect = higher value.
Experiment [3] addresses L-lactate dehydrogenase (Plasmodium falciparum (isolate CDC / Honduras)) (UniProt Q27743). The experiment in a line: PfLDH activity inhibition – cell lysate, 3D7 strain, counter-screen for P. falciparum growth inhibition project (AID 2304).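 Also: 0% = vehicle and 100% = reference inhibitor.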 To be noted: P. falciparum 3D7 crude extract, LDH APAD/NBT absorbance; at 2 µM; stronger effect = higher value.
A short description of experiment [4]: inhibition of 3D7 malaria parasite growth – strain 3D7 (AID 2306).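 Also: 0% = DMSO wells and 100% = chloroquine plus artemisinin control wells.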 The following applies: P. falciparum 3D7 erythrocytic growth, LDH absorbance, 72 h; at 2 µM; stronger effect = higher value.
Experiment [5] concerns the target Calcium-dependent protein kinase 1 (Plasmodium falciparum (isolate 3D7)) (UniProt P62344). The experiment in a line: PfCDPK1 kinase inhibitors, biochemical, TCAMS library (AID 1159585; cut-off not given, nearly all actives have IC50 up to about 0.98 µM;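 also: inhibitors leave more ATP so luminescence rises with inhibition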). To be noted: recombinant PfCDPK1, Kinase-Glo ATP depletion luminescence. (In general: In Kinase-Glo more light means more ATP remaining.)
In experiment [6] the target is Plasmodium falciparum protein kinase 6 (PK6, PF3D7_1337100) (UniProt Q8IDW1). Description: PfPK6 kinase inhibitors, biochemical, TCAMS library (AID 1159586). To be noted: recombinant PfPK6, Kinase-Glo ATP depletion luminescence.
Experiment [7] deals with Protein kinase 7 (PK7), Plasmodium falciparum 3D7 (PF3D7_0213400) (UniProt Q7YTF7). Description: inhibition of Plasmodium PK7 catalytic activity – biochemical, TCAMS antimalarial set, Kinase-Glo luminescence (AID 1159587). The following applies: recombinant PfPK7, Kinase-Glo ATP depletion luminescence.
Experiment [8] has as its target Calcium-dependent protein kinase 4 (Plasmodium falciparum (isolate 3D7)) (UniProt Q8IBS5). Description: PfCDPK4 kinase inhibitors, biochemical, TCAMS library (AID 1159588; cut-off not given, nearly all actives have IC50 up to about 0.91 µM). To be noted: recombinant PfCDPK4, Kinase-Glo ATP depletion luminescence.

Calcium-dependent protein kinase 1 (Plasmodium falciparum (isolate 3D7)), sequence (P62344 whole entry, looked up): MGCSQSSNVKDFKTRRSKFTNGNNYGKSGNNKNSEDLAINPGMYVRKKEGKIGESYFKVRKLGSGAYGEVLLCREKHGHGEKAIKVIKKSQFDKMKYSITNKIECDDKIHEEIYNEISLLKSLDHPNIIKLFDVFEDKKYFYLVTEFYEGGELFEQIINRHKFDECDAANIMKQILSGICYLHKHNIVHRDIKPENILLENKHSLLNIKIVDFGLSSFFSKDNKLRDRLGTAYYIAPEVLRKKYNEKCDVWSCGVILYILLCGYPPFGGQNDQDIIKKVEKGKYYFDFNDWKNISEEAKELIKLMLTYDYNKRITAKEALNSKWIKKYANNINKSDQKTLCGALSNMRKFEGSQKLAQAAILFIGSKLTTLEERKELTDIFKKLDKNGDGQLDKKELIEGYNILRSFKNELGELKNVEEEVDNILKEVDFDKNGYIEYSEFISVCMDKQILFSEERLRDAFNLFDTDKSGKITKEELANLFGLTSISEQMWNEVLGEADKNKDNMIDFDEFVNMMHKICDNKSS
Protein kinase 7 (PK7), Plasmodium falciparum 3D7 (PF3D7_0213400), sequence (Q7YTF7 1-343): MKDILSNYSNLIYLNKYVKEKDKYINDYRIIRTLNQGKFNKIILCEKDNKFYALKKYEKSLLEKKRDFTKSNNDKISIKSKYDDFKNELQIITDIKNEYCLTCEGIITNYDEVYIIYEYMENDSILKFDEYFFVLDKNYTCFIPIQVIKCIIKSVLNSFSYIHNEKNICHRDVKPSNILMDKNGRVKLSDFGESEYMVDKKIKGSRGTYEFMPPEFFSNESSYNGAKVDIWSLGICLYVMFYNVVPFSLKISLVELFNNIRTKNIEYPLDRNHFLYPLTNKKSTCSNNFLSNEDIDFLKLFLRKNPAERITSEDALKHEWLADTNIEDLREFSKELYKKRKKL
Calcium-dependent protein kinase 4 (Plasmodium falciparum (isolate 3D7)), sequence (Q8IBS5 whole entry, looked up): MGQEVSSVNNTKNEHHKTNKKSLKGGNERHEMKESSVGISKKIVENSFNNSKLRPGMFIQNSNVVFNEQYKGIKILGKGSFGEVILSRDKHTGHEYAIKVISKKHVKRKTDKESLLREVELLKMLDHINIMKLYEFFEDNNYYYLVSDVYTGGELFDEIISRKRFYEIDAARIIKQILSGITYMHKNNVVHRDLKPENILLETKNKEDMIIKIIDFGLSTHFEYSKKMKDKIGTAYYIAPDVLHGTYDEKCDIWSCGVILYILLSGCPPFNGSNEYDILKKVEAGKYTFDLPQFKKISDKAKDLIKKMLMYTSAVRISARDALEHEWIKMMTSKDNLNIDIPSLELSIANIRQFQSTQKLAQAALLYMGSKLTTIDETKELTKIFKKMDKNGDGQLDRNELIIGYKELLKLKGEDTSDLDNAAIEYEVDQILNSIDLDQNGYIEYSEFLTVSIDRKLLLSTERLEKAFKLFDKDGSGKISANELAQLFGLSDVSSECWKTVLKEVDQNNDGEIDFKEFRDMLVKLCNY
Plasmodium falciparum protein kinase 6 (PK6, PF3D7_1337100), sequence (Q8IDW1 1-305): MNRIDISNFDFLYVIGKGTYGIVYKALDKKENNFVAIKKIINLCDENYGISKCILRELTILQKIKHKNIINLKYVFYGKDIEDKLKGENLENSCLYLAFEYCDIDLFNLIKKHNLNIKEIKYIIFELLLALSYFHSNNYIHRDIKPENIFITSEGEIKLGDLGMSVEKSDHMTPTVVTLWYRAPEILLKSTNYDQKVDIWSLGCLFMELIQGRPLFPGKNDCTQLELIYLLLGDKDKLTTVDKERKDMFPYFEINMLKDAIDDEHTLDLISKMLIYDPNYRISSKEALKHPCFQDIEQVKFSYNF
L-lactate dehydrogenase (Plasmodium falciparum (isolate CDC / Honduras)), sequence (Q27743 whole entry, looked up): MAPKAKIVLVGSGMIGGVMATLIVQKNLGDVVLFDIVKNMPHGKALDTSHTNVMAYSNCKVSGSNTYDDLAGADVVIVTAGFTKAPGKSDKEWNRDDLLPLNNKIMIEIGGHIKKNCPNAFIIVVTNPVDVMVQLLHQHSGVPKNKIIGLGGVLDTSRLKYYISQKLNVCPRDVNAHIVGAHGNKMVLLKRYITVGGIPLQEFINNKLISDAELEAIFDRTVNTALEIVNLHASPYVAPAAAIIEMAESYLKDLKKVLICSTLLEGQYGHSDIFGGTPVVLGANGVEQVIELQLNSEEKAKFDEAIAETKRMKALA

Broadly, the inhibition is the change of the read-out against control, counted positive when it falls. `COc1ccc(CN(C2CC2)C(C)C(=O)c2[nH]c(C)c(C(C)=O)c2C)cc1` (configuration not stated): the values for the growth inhibition in experiment [1] and in experiment [4] were 64% (active) and 98% (active), respectively. For the same compound, the inhibition was 40% (inactive) in experiment [2] and -3% (inactive) in experiment [3]. Besides, the outcome in experiment [5], in experiment [6], in experiment [7] and in experiment [8] was inactive.
As to `Cc1[nH]c2ccc(O)cc2c1C1CCN(CC2CCC(NC(=O)/C=C/c3c(Cl)cccc3Cl)CC2)CC1` (configuration not stated), the growth inhibition is 93% (active) in experiment [1] and 103% (active) in experiment [4]. Besides, the inhibition in experiment [2] was 25% (inactive); in experiment [3], -3% (inactive). Besides, the result in experiment [5], in experiment [6], in experiment [7] and in experiment [8] was inactive.
Take `CNC(=O)c1ccc2[nH]cc(C3CCN(CC4CCN(C(=O)/C=C/c5ccc(Cl)c(Cl)c5)CC4)CC3)c2c1`: the growth inhibition in experiment [1] is 88% (active); in experiment [4], 100% (active). The values for the inhibition in experiment [2] and in experiment [3] were 3% (inactive) and 1% (inactive), respectively. For the same compound, the result in experiment [5], in experiment [6], in experiment [7] and in experiment [8] was inactive.
On to `CNC(=O)c1ccc2[nH]cc(C3CCN(CC4CCC(NC(=O)/C=C/c5ccccc5Cl)CC4)CC3)c2c1` (configuration not stated), for which the growth inhibition in experiment [1] is 19% (inactive); in experiment [4], 100% (active). In addition, the results for the inhibition in experiment [2] and in experiment [3] were 12% (inactive) and 3% (inactive), respectively. In addition, the result in experiment [5], in experiment [6], in experiment [7] and in experiment [8] was inactive.
As to `COC(=O)c1ccc(CC(C)NCC(O)c2cccc(SC(F)(F)F)c2)cc1` (configuration not stated), the growth inhibition is 72% (active) in experiment [1] and 96% (active) in experiment [4]. In addition, the inhibition was 7% (inactive) in experiment [2] and -2% (inactive) in experiment [3]. Further, the outcome in experiment [5], in experiment [6], in experiment [7] and in experiment [8] was inactive.
`O=C(/C=C/c1ccc(Cl)c(Cl)c1)N1CCC(CN2CCC(c3c[nH]c4cc5c(cc34)OCO5)CC2)CC1`: the growth inhibition in experiment [1] is 75% (active); in experiment [4], 102% (active). Moreover, the inhibition in experiment [2] is 41% (inactive); in experiment [3] it was -2% (inactive). Moreover, the outcome in experiment [5], in experiment [6], in experiment [7] and in experiment [8] was inactive.
Turning to `[O-]c1n[n+](C2CCCCC2)no1`, the growth inhibition in experiment [1] was 82% (active); in experiment [4], 91% (active). In addition, the inhibition was -13% (inactive) in experiment [2] and -5% (inactive) in experiment [3]. The result in experiment [5], in experiment [6], in experiment [7] and in experiment [8] was inactive.
Take `CN1CCC(COC(=O)C(O)(c2ccccc2)c2ccccc2)C1` (configuration not stated): the growth inhibition in experiment [1] was 4% (inactive); in experiment [4], 98% (active). Further, the inhibition in experiment [2] is 0% (inactive); in experiment [3], -4% (inactive). Also, the result in experiment [5], in experiment [6], in experiment [7] and in experiment [8] was inactive.
For `S=C(NCCc1ccc(Cl)cc1)NC1CCC(CN2CCC(c3c[nH]c4ccccc34)CC2)CC1` (configuration not stated), the growth inhibition in experiment [1] was 34% (inactive) and 84% (active); in experiment [4], 100% (active) and 101% (active). The inhibition was 37% (inactive) and 42% (inactive) in experiment [2]; -2% (inactive) and -8% (inactive) in experiment [3]. Further, the result in experiment [5], in experiment [6], in experiment [7] and in experiment [8] was inactive.
As to `CC(C)/C(=C(/F)CN1C(=O)C(NC(=O)c2cc3ccccc3[nH]2)C(=O)N(c2ccccc2)c2ccccc21)c1ccccc1` (configuration not stated), the results for the growth inhibition in experiment [1] and in experiment [4] were 82% (active) and 98% (active), respectively. Besides, the inhibition in experiment [2] is 7% (inactive); in experiment [3], -2% (inactive). The outcome in experiment [5], in experiment [6], in experiment [7] and in experiment [8] was inactive.
Take `Cc1ccc(CC(C)(C)NCC(O)c2cccc(C(F)(F)F)c2)cc1` (configuration not stated): the values for the growth inhibition in experiment [1] and in experiment [4] were 92% (active) and 97% (active), respectively. Further, the values for the inhibition in experiment [2] and in experiment [3] were 19% (inactive) and 2% (inactive), respectively. Further, the outcome in experiment [5], in experiment [6], in experiment [7] and in experiment [8] was inactive.
`Cc1csc(NC2=NCCN2)n1`: the growth inhibition was 1% (inactive) in experiment [1] and 99% (active) in experiment [4]. The inhibition in experiment [2] is 10% (inactive); in experiment [3], 0% (inactive). The outcome in experiment [5], in experiment [6], in experiment [7] and in experiment [8] was inactive.
As to `CN(c1ccnc(Nc2ccc(CS(C)(=O)=O)cc2)n1)C1CCN(Cc2ccccc2)CC1`, the growth inhibition in experiment [1] is 9% (inactive); in experiment [4], 83% (active). In addition, the inhibition in experiment [2] was 10% (inactive); in experiment [3], 1% (inactive). The outcome in experiment [5], in experiment [6], in experiment [7] and in experiment [8] was inactive.
`COCC(=O)N(Cc1ccccc1-c1cccc(CNCCc2ccccc2)c1)C1CCN(Cc2ccccc2)CC1`: the growth inhibition is 36% (inactive) in experiment [1] and 93% (active) in experiment [4]. In addition, the inhibition in experiment [2] is 21% (inactive); in experiment [3], 3% (inactive). Besides, the result in experiment [5], in experiment [6], in experiment [7] and in experiment [8] was inactive.
`CC(=O)N(Cc1ccc(-c2ccc(CNCCc3ccccc3)cc2)cc1)C1CCN(Cc2ccccc2)CC1`: the growth inhibition is 15% (inactive) in experiment [1] and 95% (active) in experiment [4]. Besides, the values for the inhibition in experiment [2] and in experiment [3] were 45% (inactive) and -2% (inactive), respectively. Besides, the outcome in experiment [5], in experiment [6], in experiment [7] and in experiment [8] was inactive.
`OC(CNC1CCCCC1)c1ccc(Cl)c(Cl)c1` (configuration not stated): the growth inhibition was 96% (active) in experiment [1] and 99% (active) in experiment [4]. In addition, the inhibition in experiment [2] is 17% (inactive); in experiment [3] it was -1% (inactive). Also, the result in experiment [5], in experiment [6], in experiment [7] and in experiment [8] was inactive.
Take `CNCCN(C)C(=O)Oc1c(Cl)c(C)nc(C)c1-c1ccc(Oc2ccc(OC(F)(F)F)cc2)cc1`: the growth inhibition in experiment [1] was 96% (active); in experiment [4], 97% (active). Also, the inhibition in experiment [2] and in experiment [3] was -2% (inactive) each time. The outcome in experiment [5], in experiment [6], in experiment [7] and in experiment [8] was inactive.
Turning to `CCCc1c(C(=O)NC2CCC(CN3CCC(c4c[nH]c5ccccc45)CC3)CC2)cnn1-c1c(Cl)cc(Cl)cc1Cl` (configuration not stated), the growth inhibition in experiment [1] was 49% (inactive); in experiment [4], 100% (active). The inhibition is 41% (inactive) in experiment [2] and -5% (inactive) in experiment [3]. In addition, the outcome in experiment [5], in experiment [6], in experiment [7] and in experiment [8] was inactive.
On to `COc1ccc(CN2CCN(CCOC(c3ccc(F)cc3)c3ccc(F)cc3)CC2)c(O)c1`, for which the growth inhibition in experiment [1] and in experiment [4] was 97% (active) throughout. Besides, the inhibition was 6% (inactive) in experiment [2] and -6% (inactive) in experiment [3]. Besides, the result in experiment [5], in experiment [6], in experiment [7] and in experiment [8] was inactive.
